This excerpt belongs to a sample that is enriched for hits.
PI4K2A block: qHTS for small molecular inhibitors of PI4K2A. purified PI4K2A, ADP-Glo luminescence, 1 h; hits give low values. activity change, negative = inhibition, % at 76.9 µM. 420,000 compounds, 0.13% hits; in the data active = activity change below about -50%; inconclusive = mostly about -30% to -49%;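 note: -100% = wells without enzyme as full effect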
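PI4K2A activity was measured by ADP-Glo luminescence: enzyme (4 ug/mL stock) and phosphatidylinositol (1.2 mM stock) in Tris pH 7.5/MgCl2/EGTA/Triton X-100 buffer were reacted with ATP (300 microM stock) for one hour at ambient temperature.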
Tb PFK block: qHTS Assay to Find Inhibitors of T. brucei phosphofructokinase | ATP-dependent 6-phosphofructokinase (Trypanosoma brucei brucei), O15648 | T. brucei PFK, ADP-Glo luminescence | Potency, µM (doses to about 57.5 µM), for inactives: at the top dose activity, negative = inhibition, most hits filed as inhibitors | 330,000 compounds, 0.17% hits | AID 485367, 2010;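 note: potency is the fitted concentration of half-maximal effect; 0% = uninhibited 1x PFK enzyme wells and -100% = no-enzyme wells; nearly all actives have a fitted effect of over 60% in size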
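Luminescent ADP detection (ADP-Glo, two-step: ATP depletion then ADP-to-ATP conversion for luciferase) reported PFK activity after 45 min room-temperature reaction of 1.25 nM enzyme with 0.5 mM F6P and 0.1 mM ATP at pH 8.0.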
PI5P4Ka inh: qHTS for Inhibitors of phosphatidylinositol 5-phosphate 4-kinase (PI5P4K) | Phosphatidylinositol 5-phosphate 4-kinase type-2 alpha (Homo sapiens), P48426 | PI5P4Kalpha enzyme, ADP-Glo luminescence, 60 min; hits give low values | max response, % | 330,000 compounds, 1.2% hits | AID 652105, 2013; active = max response of -50% or lower; inconclusive = between -30% and -50%; inactive = -30% or higher; note: value at the top dose of about 77 µM
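Compounds were pin-transferred onto PI5P4Kalpha and substrate in HEPES pH 7.4 buffer with EGTA, CHAPS and 5% DMSO. ATP (5 microM final) started the reaction, which ran 60 minutes at room temperature before ADP-Glo detection.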
Pin1 inhibitor: qHTS Assay to Find Inhibitors of Pin1 | Peptidyl-prolyl cis-trans isomerase NIMA-interacting 1 (Homo sapiens), Q13526 | Pin1 FP peptide displacement, HiFluor488, 10 min | Potency, µM (highest dose often 115 µM), for inactives: at the top dose activity, negative = inhibition, hits mostly inhibitors | 390,000 compounds, 0.009% hits | AID 504891, 2011; active = well fitted inhibition curve with a large enough effect in the polarisation, with a control signal flat, not every such curve was filed as active; inconclusive = small, poorly fitted or top-dose-only effect, or effect the other way, or a change in a side signal; inactive = no such curve, though single readings can be large or run the other way; the % refers to the polarisation; note: potency is the fitted concentration of half-maximal effect
Tb PGK inh: qHTS Assay to Find Inhibitors of Phosphoglycerate Kinase; Phosphoglycerate kinase, glycosomal (Trypanosoma brucei brucei), P07378; PGK/GAPDH coupled, Kinase-Glo luminescence, 60 min; Potency, µM (highest dose often 57.5 µM), for the others: at the top dose activity change, negative = inhibition, hits mostly inhibitors; 380,000 compounds, 0.043% hits; note: potency is the fitted concentration of half-maximal effect; nearly all actives have a fitted effect of over 60% in size
Target sequence (P07378 whole entry, looked up): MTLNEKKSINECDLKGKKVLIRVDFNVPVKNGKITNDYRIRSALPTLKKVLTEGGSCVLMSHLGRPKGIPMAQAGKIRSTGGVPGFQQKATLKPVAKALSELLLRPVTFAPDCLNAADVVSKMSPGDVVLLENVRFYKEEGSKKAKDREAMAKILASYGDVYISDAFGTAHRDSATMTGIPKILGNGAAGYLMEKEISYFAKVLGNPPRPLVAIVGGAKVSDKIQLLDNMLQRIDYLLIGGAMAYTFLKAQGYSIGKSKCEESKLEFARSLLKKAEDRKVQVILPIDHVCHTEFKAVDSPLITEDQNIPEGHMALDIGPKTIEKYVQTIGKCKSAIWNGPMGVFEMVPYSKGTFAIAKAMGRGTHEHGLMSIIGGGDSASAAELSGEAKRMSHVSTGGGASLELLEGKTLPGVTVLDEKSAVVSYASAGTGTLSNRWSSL
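Luminescent ATP detection (Kinase-Glo Plus) follows a 60-minute room-temperature incubation, with wells lacking PGK as controls. Buffer: 100 mM TEA (pH 7.6), 5 mM MgCl2, 0.01% Tween-20. Coupling enzyme GAPDH (100 nM final) supplies unstable 1,3-BPG in-well.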
ADP-Glo counter: qHTS for Inhibitors of PI5P4K: ADP-Glo counter assay; ADP-Glo detection counter-screen, luciferase luminescence, no enzyme; 1,100 tested, under 10 active; shares compounds with PI5P4Ka inh; Potency, µM (series often up to 76.9 µM), for the others: at the highest dose activity change, negative = inhibition, usual class: inhibitors
Starred values were filed as active, the others as inactive; i = inactive; ? = inconclusive; nt = not tested or not shown. Unless noted, calls come from the whole dose curve; as a rule, active = well fitted curve in the direction sought with a large enough effect; inconclusive = small, poorly fitted or top-dose-only effect, or another doubt; inactive = no such curve, though single readings can be large; an effect the other way counts as inactive or inconclusive. Unless noted, % is set by controls: 0 for no effect and ±100 for the full control effect.

SMILES	PI4K2A block	Tb PFK block	PI5P4Ka inh	Pin1 inhibitor	Tb PGK inh	ADP-Glo counter
Cc1ccc(C)c(NC(=O)CCn2nc(C)c3c(C)n(-c4ccccc4)nc3c2=O)c1	-3.7	nt	nt	-9.3%	-0.5%	nt
O=C(NCc1ccc2c(c1)OCO2)c1cc2ncc(Br)cn2n1	-17.1	?	-65.2*	?	?	-3.7%
COCCOC(=O)C1=C(C)NC2=C(C(=O)CCC2)C1c1ccc2c(c1)OCO2 (stereo unspecified)	-0.8	-6.4%	nt	5.3%	-8.5%	nt
CCCc1ccc(C(=O)NNc2cccc(C)c2)cc1	-2.9	-11.1%	1.3	0.8%	-2.0%	nt
O=C(/C=C/c1ccco1)NC(=S)Nc1ccc(C(=O)O)cc1	-14.8	1.6%	-79.3*	?	?	nt
CCCNC(=O)c1ccc(CN2CCc3ccccc3C2)cc1	-3.2	-13.6%	-9.8	-2.7%	i	nt
O=C(NC1CC1)c1sc2cc([N+](=O)[O-])ccc2c1Cl	-3.5	0.1%	-2.6	8.6%	-12.0%	nt
CCSc1nnc(NC(=O)C2CCCN(C(=O)c3ccc(Cl)cc3)C2)s1 (stereo unspecified)	6.7	nt	1.7	nt	-2.8%	nt
O=C(O)c1ccc(-c2ccc(/C=C3\NC(=O)N(Cc4ccc(Cl)cc4)C3=O)o2)cc1Cl	-15.1	-11.0%	-69.3*	nt	25.1µM*	nt
O=C(CSc1ncnc2sc3c(c12)CCC3)N1CCOCC1	-15.5	?	-54.3*	?	-9.3%	-1.9%
O=C1C(=Cc2cccs2)C(=O)c2ccccc21	?	12.9%	9.2	-1.0%	-9.4%	nt
N#Cc1ccccc1S(=O)(=O)N1CCN(C(=O)C2COc3ccccc3O2)CC1 (stereo unspecified)	0.2	-27.2%	-51.8*	-11.4%	-11.8%	-2.3%
Nc1cccc2c(O)cc(S(=O)(=O)O)cc12	?	nt	-88.5*	?	17.8µM*	nt
CCOC(=O)C1CCCN(C(=O)c2[nH]c3ccccc3c2Sc2ccc(Cl)cc2)C1 (stereo unspecified)	-2.3	nt	nt	-2.5%	-6.1%	nt
CCn1c(=O)[nH]c(=O)c2c(N)c(C(=O)c3cc(F)ccc3F)sc21	-0.1	-0.9%	-63.5*	-11.4%	-4.4%	-7.6%
Cc1cc(Oc2ccc(C#N)cc2)nc(NCc2ccccc2)n1	12.1	-1.4%	-51.1*	-0.8%	-8.5%	1.4%
Oc1ccc(C=NNC(=S)Nc2ccc(F)cc2)c(O)c1	4.2	nt	-27.9	13.4%	3.7%	nt
Cc1ccc(C)c(OC(C)C(=O)Nc2ccc(S(=O)(=O)Nc3nccs3)cc2)c1 (stereo unspecified)	-9.7	2.1%	-62.0*	?	-23.1%	0.2%
O=C(NCCc1ccccc1)C(c1cccs1)N(C(=O)c1csnn1)C1CC1 (stereo unspecified)	-5.3	-2.9%	-0.2	0.8%	-0.3%	1.2%
Cn1c(N)cc(=O)[nH]c1=S	-1.5	nt	8.6	-11.9%	-1.6%	nt
Oc1ccc(CNc2cccc(F)c2)c2cccnc12	0.9	nt	nt	7.5%	nt	nt
COc1ccc(NC(=O)CSc2nc3[nH]c(=O)cc(O)c3s2)c(OC)c1	-5.2	0.0%	?	?	-1.6%	nt
O=C(CN(CCO)c1ccccc1)Nc1cccc(S(=O)(=O)N2CCCC2)c1	-5.5	-1.2%	-5.2	-6.4%	i	nt
O=c1[nH]c(-c2ccccc2)cs1	-1.2	-16.1%	2.6	-0.4%	-16.7%	nt
CCN(C(=O)COC(=O)Cc1coc2cc(C)ccc12)c1c(N)n(Cc2ccccc2)c(=O)[nH]c1=O	-3.8	4.7%	3.1	15.7%	-1.9%	nt

Source: PubChem
